Bioassay records (PubChem)
The list is not random: actives were taken first. Their share in the collection is about 2.6%.
PRMT1 FP inh = PRMT1 (human) inhibition, primary screen; AID 652257; inhibition, % at 2.79 µM; Q99873; recombinant PRMT1, activity-based probe fluorescence polarization; hit rate 1.3% among 370,000;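 active means inhibition above about 21% made by adding two undisclosed values, limit read from the data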
ABHD5-PLIN5 inh = inhibitors of human ABHD5-perilipin-5 interaction; Q00G26+Q8WTS1; inhibition, % at 4 µM; AID 602281; Split G. princeps luciferase complementation, luminescence, 4 h; hit rate 0.78% among 360,000;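 active means inhibition above the mean inhibition across every tested compound plus 3 SD, cut at about 22% in these data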
Target sequence (Q00G26 whole entry, looked up): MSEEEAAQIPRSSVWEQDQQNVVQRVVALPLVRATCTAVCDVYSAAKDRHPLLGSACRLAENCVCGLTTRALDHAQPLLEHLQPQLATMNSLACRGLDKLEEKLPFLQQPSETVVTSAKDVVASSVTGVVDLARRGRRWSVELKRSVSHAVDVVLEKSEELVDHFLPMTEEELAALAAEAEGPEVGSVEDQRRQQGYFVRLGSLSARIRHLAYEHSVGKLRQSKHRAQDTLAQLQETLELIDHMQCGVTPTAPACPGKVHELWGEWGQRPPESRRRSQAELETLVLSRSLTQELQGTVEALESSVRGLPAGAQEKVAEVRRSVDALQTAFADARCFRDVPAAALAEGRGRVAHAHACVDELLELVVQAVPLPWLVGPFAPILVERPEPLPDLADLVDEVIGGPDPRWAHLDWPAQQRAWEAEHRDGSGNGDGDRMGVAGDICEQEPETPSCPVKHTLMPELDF
Target sequence (Q8WTS1 whole entry, looked up): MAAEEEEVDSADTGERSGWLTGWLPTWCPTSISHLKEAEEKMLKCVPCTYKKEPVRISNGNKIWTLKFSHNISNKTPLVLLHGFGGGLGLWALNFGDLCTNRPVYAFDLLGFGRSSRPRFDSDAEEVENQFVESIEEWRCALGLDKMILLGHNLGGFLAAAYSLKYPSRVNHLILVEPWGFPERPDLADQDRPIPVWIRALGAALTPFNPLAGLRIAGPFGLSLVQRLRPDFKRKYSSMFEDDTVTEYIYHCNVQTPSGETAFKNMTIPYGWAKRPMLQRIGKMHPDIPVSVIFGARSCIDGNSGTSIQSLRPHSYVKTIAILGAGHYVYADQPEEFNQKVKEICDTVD
Granule exo inh = blocks lytic granule exocytosis; TALL-104 LAMP-1 surface exposure, flow cytometry; cells stimulated with thapsigargin and PMA; inhibition, % at 10 µM; hit rate 0.66% among 360,000; AID 651702;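 active means inhibition above about 55%, limit read from the data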
TLR4 MyD88 comp = TLR4-MyD88 interaction inhibition in cells; inhibition, % at 8.4 µM; hit rate 0.18% among 200,000; AID 861; O00206+Q99836; HeLa CL3-4 TLR4/MyD88 BLA complementation, FRET ratio; in the data active means inhibition above about 25%
NOD2-RIPK2 inh = inhibitors of human NOD2-RIPK2 interaction. hit rate 0.38% among 360,000. CHO BLA complementation NOD2-RIPK2, CCF4 ratio. O43353. inhibition, % at 4.98 µM; in the data active means inhibition above about 21%
TLR9-MyD88 block = blocks human TLR9 binding to MyD88 | Q9NR96+Q99836 | CHO BLA complementation TLR9-MyD88, CCF4 FRET ratio | inhibition, % at 4.98 µM | hit rate 0.21% among 340,000;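 active means inhibition above the mean over all tested compounds plus 3 SD, cut at about 21% in these data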
ABHD5-PLIN5 conf = confirmation of human ABHD5-PLIN5 interaction inhibitors; inhibition, % at 4 µM; shares compounds with ABHD5-PLIN5 inh; biochemical ABHD5-PLIN5 interaction, luminescence; hit rate 67% among 2,200; in the data active means inhibition above about 23%
HNF4 counter = active in HNF4 split-luciferase counter-screen for ABHD5-PLIN5 inhibitors; inhibition, % at 4 µM; HNF4 dimerization, luminescence, biochemical; shares compounds with ABHD5-PLIN5 inh; hit rate 77% among 2,200;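 active means mean inhibition across replicate wells exceeding the computed hit threshold, cut at about 13% in these data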;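 further: light from luciferase halves that rejoin when HNF4 fusion proteins dimerize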
A number is an active result; n = inactive; x = no result shown.

SMILES	PRMT1 FP inh	ABHD5-PLIN5 inh	Granule exo inh	TLR4 MyD88 comp	NOD2-RIPK2 inh	TLR9-MyD88 block	ABHD5-PLIN5 conf	HNF4 counter
COc1cn(-c2ccccc2)nc1C(=O)Nc1ccc(C)cc1	n	n	n	x	n	n	x	x
CC(C)[C@H](NC(=O)c1ccc(Cl)cc1Cl)C(=O)N1CCC[C@H]1C(=O)NCc1ccccc1	n	x	x	x	x	x	x	x
CCCCS(=O)(=O)N1CCN(C(=O)C(=O)c2cccc(C(F)(F)F)c2)CC1	n	x	x	x	x	x	x	x
Cc1nc(SCC(=O)N(C)Cc2ccco2)c2c(C)c(C)sc2n1	n	32.4	n	n	n	n	n	22.2
O=C(c1ccccc1)C(CCC(CN1CCOCC1)C(=O)c1ccccc1)CN1CCOCC1 (configuration not stated)	n	57.6	76.5	n	29.9	n	46.0	101.7
O=c1ccsc2ccccc12	n	n	n	x	n	x	x	x
O=C(C#Cc1ccccc1)c1ccccc1	n	25	n	x	n	n	78	107
O=C(CSc1nnc(-c2ccccc2)n1-c1ccccc1)Nc1ccc(Oc2ccccc2)cc1	n	x	x	x	x	x	x	x
CC(C)n1nnnc1C1(C)CN(S(C)(=O)=O)CC(=O)N1Cc1cccc(C(F)(F)F)c1 (configuration not stated)	n	x	x	x	x	x	x	x
CC(C)C[C@@H]1CN=C(N)N1C[C@@H]1CCCN1C[C@H](C)N1C[C@@H](Cc2ccccc2)N(CCc2ccc(Cl)c(Cl)c2)C1=N	x	27	n	x	n	n	n	n
Cn1nnnc1Sc1ncnc2scc(-c3ccc(-c4ccccc4)cc3)c12	n	n	n	x	n	n	x	x
Nc1nc(N2CCN(C/C=C/c3ccccc3)CC2)nc2ccccc12	n	28	n	n	n	n	31	n
CCCCN1CCS(=O)(=O)N(Cc2ccc(Cl)cc2)C(C(=O)OC)C1 (configuration not stated)	n	x	x	x	x	x	x	x
COc1cc2c(cc1NC(=O)CSc1nnc(-c3cccc(Cl)c3)n1-c1ccccc1)oc1ccccc12	n	x	x	x	x	x	x	x
C#CCN(C[C@@H]1[C@@H](OC(=O)NCc2ccco2)[C@@H](OC(=O)NCc2ccco2)Cn2c(=O)ccc(=O)n21)S(=O)(=O)c1ccc(C)cc1	n	27	n	x	n	n	41	26
CCOC(=O)CNC(=O)CSc1nc2ccccc2c(=O)n1-c1ccc(Cl)cc1	n	x	x	x	x	x	x	x
CC#CC[N+](C)(C)CCCCCCCCCCCC	n	27.3	n	n	n	n	n	n
CCOc1cc(/C=C2\CCC/C(=C\c3cc(Cl)c(O)c(OCC)c3)C2=O)cc(Cl)c1O	n	55	82	n	n	n	68	48
O=C(CCC(=O)N1CCCc2ccccc21)N1CCN(S(=O)(=O)c2ccccc2)CC1	n	n	n	n	n	n	x	x
COc1ccc(/C=C/C(=O)Nc2cccc(C(C)=O)c2)cc1	n	n	n	n	n	n	x	x
Cc1cccc(C)c1NC(=O)C(c1ccc(-c2ccccc2)cc1)n1c(=O)c(-c2ccco2)nc2ccccc21 (configuration not stated)	n	89.6	n	x	n	x	95.9	26.7
Cc1nnnn1/C(=C\c1ccccc1)C(=O)OCC(=O)NC1CCCCC1	n	24.5	n	x	n	n	55.1	62.3
COC1CC(C)C(OC)c2cc(O)cc(c2O)NC(=O)C(C)=CC=CC(C)C(OC(N)=O)C(C)=CC(C)C1OC (configuration not stated)	n	42.8	n	x	n	n	51.7	92.7
CCOc1ccc(NC(=S)NC(=O)/C=C/c2ccco2)cc1	n	n	n	x	n	n	x	x
